In PubChem BioAssay AID1159580 (chemical genetic matrix, 2015):
The whole screen tested about 5,500 compounds, of which about 2,000 (36%) were called active. Another 18% or so got no clear call; they are omitted. No stated cut-off is given here; in the data, active means normalized growth mostly below about 0.91 (no sharp cut-off); inconclusive means no clear call, values can overlap the other calls; inactive means mostly above about 0.92. This is one part of the list.

Assay: chemical genetic growth profiling, strain panel (AID 1159580);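 further: tested at 20 µM; growth read once vehicle control cultures reached saturation at 30 °C; 1 = growth at the plate median or of vehicle wells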
Conditions: S. cerevisiae deletion strains, growth OD

Measured: normalized growth

CCN[C@@H]1C[C@H](N)[C@@H](O[C@H]2OC(CN)=CC[C@H]2N)[C@H](O)[C@H]1OC1OC[C@](C)(O)[C@H](NC)[C@H]1O (stereo not given in full)
inactive: locus YAL021C, strain ccr4, stronger effect = lower value 0.983 | locus YAL026C, strain drs2, stronger effect = lower value 0.995 | locus YAL030W, strain snc1, stronger effect = lower value 1.01 | locus YBL061C, strain skt5, stronger effect = lower value 1 | locus YBR009C, strain hhf1, stronger effect = lower value 1.02 | locus YBR023C, strain chs3, stronger effect = lower value 1 | locus YBR171W, strain sec66, stronger effect = lower value 0.996 | locus YBR231C, strain swc5, stronger effect = lower value 1.01 | locus YBR279W, strain paf1, stronger effect = lower value 1.01 | locus YCL011C, strain gbp2, stronger effect = lower value 0.977 | locus YCL016C, strain dcc1, stronger effect = lower value 1 | locus YCL061C, strain MRC1, stronger effect = lower value 0.989 | locus YCL069W, strain vba3, stronger effect = lower value 0.994 | locus YCR088W, strain abp1, stronger effect = lower value 0.983 | locus YDL005C, strain med2, stronger effect = lower value 1 | locus YDL040C, strain nat1, stronger effect = lower value 1.01 | locus YDR001C, strain nth1, stronger effect = lower value 0.985 | locus YDR069C, strain doa4, stronger effect = lower value 1.01 | locus YDR137W, strain rgp1, stronger effect = lower value 0.96 | locus YDR159W, strain sac3, stronger effect = lower value 1.01 | locus YDR195W, strain ref2 0.993 | locus YDR297W, strain sur2, stronger effect = lower value 0.998 | locus YDR334W, strain swr1, stronger effect = lower value 0.979 | locus YDR335W, strain msn5, stronger effect = lower value 0.986 | locus YDR392W, strain spt3, stronger effect = lower value 0.998 | locus YEL003W, strain gim4, stronger effect = lower value 0.989 | locus YEL037C, strain rad23, stronger effect = lower value 0.948 | locus YEL061C, strain CIN8 (second series), stronger effect = lower value 0.981 | locus YER015W, strain faa2, stronger effect = lower value 1.02 | locus YER016W, strain bim1, stronger effect = lower value 0.997 | locus YER111C, strain swi4, stronger effect = lower value 0.994 | locus YER155C, strain BEM2 (second series), stronger effect = lower value 1.01 | locus YFR010W, strain ubp6, stronger effect = lower value 0.975 | locus YGL167C, strain pmr1, stronger effect = lower value 0.998 | locus YGL173C, strain kem1, stronger effect = lower value 1 | locus YGL227W, strain vid30, stronger effect = lower value 0.995 | locus YGL240W, strain doc1, stronger effect = lower value 1.01 | locus YGL253W, strain hxk2, stronger effect = lower value 0.995 | locus YHR013C, strain ard1, stronger effect = lower value 1.02 | locus YHR027C, strain rpn1, stronger effect = lower value 0.999 | locus YHR030C, strain SLT2, stronger effect = lower value 0.97 | locus YHR079C, strain IRE1, stronger effect = lower value 1.02 | locus YHR142W, strain chs7, stronger effect = lower value 0.946 | locus YJL092W, strain hpr5, stronger effect = lower value 0.984 | locus YJL095W, strain BCK1 (second series), stronger effect = lower value 1.01 | locus YJL095W, strain BCK1, stronger effect = lower value 0.972 | locus YJL115W, strain asf1, stronger effect = lower value 0.998 | locus YJL129C, strain trk1, stronger effect = lower value 0.989 | locus YJL154C, strain vps35, stronger effect = lower value 0.996 | locus YJL164C, strain tpk1, stronger effect = lower value 0.996 | locus YJL166W, strain qcr8, stronger effect = lower value 1.01 | locus YJL187C, strain SWE1, stronger effect = lower value 1 | locus YJR066W, strain TOR1, stronger effect = lower value 0.947 | locus YKL160W, strain elf1, stronger effect = lower value 0.986 | locus YKR026C, strain gcn3, stronger effect = lower value 0.978 | locus YKR091W, strain srl3, stronger effect = lower value 0.995 | locus YLL001W, strain dnm1, stronger effect = lower value 0.981 | locus YLL026W, stronger effect = lower value 1.01 | locus YLL041C, strain sdh2, stronger effect = lower value 0.988 | locus YLR027C, strain aat2, stronger effect = lower value 1.01 | locus YLR113W, strain HOG1, stronger effect = lower value 0.953 | locus YLR221C, strain rsa3, stronger effect = lower value 0.987 | locus YLR258W, strain gsy2, stronger effect = lower value 1 | locus YLR262C, strain YPT6 (second series), stronger effect = lower value 1 | locus YLR320W, strain mms22, stronger effect = lower value 1.01 | locus YLR342W, strain FKS1, stronger effect = lower value 0.997 | locus YLR357W, strain rsc2, stronger effect = lower value 0.986 | locus YLR370C, strain arc18, stronger effect = lower value 0.994 | locus YLR384C, strain iki3, stronger effect = lower value 1 | locus YML120C, strain ndi1, stronger effect = lower value 0.983 | locus YMR058W, strain fet3, stronger effect = lower value 0.986 | locus YMR125W, strain sto1, stronger effect = lower value 1 | locus YMR129W, stronger effect = lower value 0.994 | locus YMR205C, strain PFK2, stronger effect = lower value 1.03 | locus YMR231W, strain pep5, stronger effect = lower value 1 | locus YNL071W, strain lat1, stronger effect = lower value 1 | locus YNL183C, strain NPR1, stronger effect = lower value 0.935 | locus YNL209W, strain ssb2, stronger effect = lower value 1 | locus YNL248C, strain rpa49, stronger effect = lower value 0.949 | locus YNL322C, strain KRE1 (second series), stronger effect = lower value 0.995 | locus YNR049C, strain mso1, stronger effect = lower value 0.995 | locus YOR001W, strain rrp6, stronger effect = lower value 0.982 | locus YOR070C, strain gyp1, stronger effect = lower value 0.996 | locus YOR080W, strain dia2, stronger effect = lower value 0.998 | locus YOR083W, strain WHI5, stronger effect = lower value 0.995 | locus YOR106W, strain vam3, stronger effect = lower value 0.985 | locus YOR231W, strain MKK1, stronger effect = lower value 0.986 | locus YOR265W, strain rbl2, stronger effect = lower value 1 | locus YOR270C, strain vph1, stronger effect = lower value 0.939 | locus YOR290C, strain snf2, stronger effect = lower value 0.987 | locus YPL051W, strain arl3, stronger effect = lower value 1 | locus YPL078C, strain atp4, stronger effect = lower value 0.972 | locus YPL106C, strain sse1, stronger effect = lower value 1 | locus YPL240C, strain hsp82, stronger effect = lower value 0.986 | locus YPL256C, strain CLN2, stronger effect = lower value 0.963
